High-throughput results: PubChem BioAssay, National Center for Advancing Translational Sciences (NCATS)
S-ASM inh: human S-ASM enzyme inhibition. 0.006% of 340,000 active. AID 504937. Potency, µM (highest dose often 57.5 µM), without a hit: top-dose activity change, negative = inhibition, actives largely listed as inhibitors. placental ASM, HMU-PC fluorogenic substrate, 60 min; further: potency means the concentration at half of the fitted maximal effect
Target sequence (P17405 47-631 limits assumed): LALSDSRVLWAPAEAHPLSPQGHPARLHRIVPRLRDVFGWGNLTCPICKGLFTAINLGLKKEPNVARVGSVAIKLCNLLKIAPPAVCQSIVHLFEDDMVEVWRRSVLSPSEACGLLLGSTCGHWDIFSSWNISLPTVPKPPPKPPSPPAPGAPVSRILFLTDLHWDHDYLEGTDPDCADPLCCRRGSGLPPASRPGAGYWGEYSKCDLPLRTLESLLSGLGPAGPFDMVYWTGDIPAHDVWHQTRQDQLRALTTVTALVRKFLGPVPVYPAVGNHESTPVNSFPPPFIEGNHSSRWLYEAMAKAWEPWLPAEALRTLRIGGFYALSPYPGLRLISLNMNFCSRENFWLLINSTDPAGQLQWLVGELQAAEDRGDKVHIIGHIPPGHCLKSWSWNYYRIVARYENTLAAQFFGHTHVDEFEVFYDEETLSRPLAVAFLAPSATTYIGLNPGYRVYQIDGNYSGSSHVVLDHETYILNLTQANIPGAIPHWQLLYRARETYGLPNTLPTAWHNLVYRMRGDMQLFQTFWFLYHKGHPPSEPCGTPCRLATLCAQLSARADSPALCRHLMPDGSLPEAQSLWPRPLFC
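qHTS format. ASM enzyme prepared from human placenta hydrolyses the fluorogenic substrate HMU-PC0 (9 uM final) over 60 min at 37 °C after a 10 min compound preincubation.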
DT40 TDP1 no CPT: qHTS for Inhibitors of human tyrosyl-DNA phosphodiesterase 1 (TDP1): qHTS in cells in absence of CPT; Potency, µM (series often up to 46.2 µM), for the others: at the highest dose activity change, negative = growth inhibition, hits mostly inhibitors; AID 686978, 2013; DT40 Tdp1-/- hTDP1 cells, no CPT, ATP luminescence, 48 h; 15% of 420,000 active; further: potency means the concentration at half of the fitted maximal effect; on the % scale 0 is the no-effect control and ±100 the full control effect; nearly all actives have a fitted effect of over 55% in size
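Luminescent ATP content (CellTiter-Glo) served as the growth readout. Knockout chicken DT40 cells expressing human TDP1 were exposed to compounds without camptothecin for a minimum 48 hr at 37 °C.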
HepG2 viability: HepG2 cytotoxicity, counter-screen for TGF-b inhibitors; HepG2 CAGA-GFP viability, ATP luminescence, 18 h; Potency, µM (series often up to 46.1 µM), for the others: top-dose activity change, negative = cytotoxicity, most hits filed as cytotoxic; 0.76% of 410,000 active; further: potency means the concentration at half of the fitted maximal effect
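CellTiter-Glo luminescence gave cytotoxicity after 18 hours at 37 degrees C. The cells were HepG2 CAGA-GFP in 1% FBS DMEM, stimulated with 500 pg/mL TGF-beta after compound addition. %Activity was normalised to no-cell wells (complete cell-killing) and DMSO (no toxicity), and curves were fitted and classified.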
IL-1B inflam inh: blocks inflammasome-driven IL-1 beta release; THP-1 LPS/ATP IL-1B secretion, AlphaLISA, 16 h; stronger effect = lower value; activity change, % at 57.5 µM; 4.7% of 360,000 active; in the data active means activity change below about -50%; inconclusive means mostly about -30% to -49%; further: on the % scale 0 is the no-effect control and ±100 the full control effect
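Secreted IL-1B measured by AlphaLISA bead assay after 16 h compound exposure of THP-1 cells; compounds (final up to 57.5 uM) added 1 h before LPS (250 ng/mL) and ATP (1.25 mM) stimulation; lower signal means less secretion.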
TGFb inhibitor: blocks TGF-b signaling; HepG2 CAGA-GFP TGF-b/SMAD3 reporter, GFP fluorescence, 18 h; TGF-beta stimulated, 500 pg/mL final; Potency, µM (doses to about 46.1 µM), for the others: at the highest dose activity, negative = inhibition, usual class: inhibitors; 1.2% of 410,000 active; AID 588855; further: potency means the concentration at half of the fitted maximal effect; on the % scale 0 is the no-effect control and ±100 the full control effect; nearly all actives have a fitted effect of over 65% in size
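GFP signal (ex488/em500-530) from TGF-beta-stimulated HEPG2 CAGA-GFP cells, 500 pg/mL final, 18 h at 37 degrees C in DMEM plus 1% FBS, normalized to unstimulated and DMSO-stimulated controls.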
TDP1 cell CPT: growth inhibition of DT40 Tdp1-/-;hTDP1 cells with camptothecin (screen for TDP1 inhibitors). chicken DT40 Tdp1-/-;hTDP1 cells + 20 nM CPT, ATP luminescence, 48 h. Potency, µM (titrated, usually from 46.2 µM), without a hit: top-dose activity change, negative = growth inhibition, hits mostly inhibitors. 12% of 420,000 active. AID 686979; further: potency means the concentration at half of the fitted maximal effect; on the % scale 0 is the no-effect control and ±100 the full control effect; nearly all actives have a fitted effect of over 55% in size
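Cell growth measured by CellTiter-Glo luminescence after a minimum 48 h, 37 C compound exposure with 20 nM CPT in Tdp1-knockout DT40 cells stably expressing hTDP1, seeded 400/well; qHTS titration format.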
* = called active by the depositor; i = inactive; ? = inconclusive; nt = no result given; [ ] = another dose, or the depositor's remark. This is a sample that favours compounds with a hit; in the whole collection about 19% have one here. Unless noted, the call rests on the fitted dose curve; in most records, active means well fitted curve in the direction sought with a large enough effect; inconclusive means small, poorly fitted or top-dose-only effect, or another doubt; inactive means no such curve, though single readings can be large; an effect the other way counts as inactive or inconclusive.

SMILES	S-ASM inh	DT40 TDP1 no CPT	HepG2 viability	IL-1B inflam inh	TGFb inhibitor	TDP1 cell CPT
COc1cc(C(=O)COC(=O)c2c(C)noc2C)cc(OC)c1OC	-1%	-2%	1%	5	15%	8%
CCc1nc2cc(C(=O)N3CCC[C@H]3C(=O)OC)cc(NC(=O)c3ccccc3OC)c2n1C	nt	-21%	nt	nt	nt	18%[9.04 µM]
Cc1cc(C)c(S(=O)(=O)N2CCN(C(=O)c3cccs3)CC2)c(C)c1	-2%	?	-27%	-17	-21%	-7%
Cc1ccc(/C(O)=C2\C(=O)C(=O)N(Cc3cccnc3)C2c2ccccc2[N+](=O)[O-])cc1 (stereo not given)	3%	-16%	-10%	3	-20%	2%
O=C(C[C@@H]1C/C=C\C[C@H](Cc2ccc(F)cc2)C(=O)OCCNC1=O)N[C@H](CO)Cc1ccccc1	-2%	16µM*	-4%	19	3%	?
COc1ccc(N2CCN(S(=O)(=O)c3c(C)[nH]c(C)c3C(=O)N3CCCCC3)CC2)cc1	-1%	9%	4%	-6	17%	-9%
O=[N+]([O-])c1cc([N+](=O)[O-])c(Oc2c(F)cc(F)cc2F)cc1NN1CCCCC1	0%	?	-14%	30	-4%	?
C[C@@H]1CN([C@@H](C)CO)C(=O)c2cc(NS(=O)(=O)c3ccc(F)cc3)ccc2O[C@@H](C)CCCCO[C@H]1CN(C)C(=O)NC1CCCCC1	nt	?	-21%	-12	0%	23µM*
O=C(Nc1ccccn1)c1ccc(Br)s1	10%	-17%	-19%	-64*	-10%	1%
COCCn1c(SCC(=O)N2CCCc3ccccc32)nc2ccccc2c1=O	0%	16µM*	-20%	?	-17%	?
CN(C)c1ccc(/C=N/NC(=O)CNC(=O)c2ccncc2)cc1	26%	12%	1%	31	0%	-15%
CC1CCCC(C)N1CC(O)COCc1ccccc1F (stereo not given)	6%	7%	-25%	-1	-7%	-6%
CCCc1nn2c(=O)cc(COc3ccc(/C=C(\C#N)C(=O)Nc4ccccc4)cc3)nc2s1	nt	-17%	-8%	nt	-21%	-5%
O=c1ccc2cc(S(=O)(=O)Nc3ccc(F)c(Cl)c3)ccc2[nH]1	nt	-26%	-10%	nt	29%	-2%
CCNc1ccc(S(=O)(=O)N2CCCCC2)cn1	4%	?	4%	-13	2%	-21%
O=C(NNC(=S)Nc1ccc(Cl)cc1Cl)c1ccncc1	1%	16µM*	-25%	-1	?	-17%
Cc1cn(C)c(CC(=O)N2CCN(c3cccc(C(F)(F)F)c3)CC2)c1C(=O)O	nt	?	-2%	nt	-4%	13µM*
Brc1ccc(-c2csc(-c3c[nH]c4ccccc34)n2)cc1	-20%	?	-19%	16	-7%	?
COc1ccc(CCNC(=O)Cc2ccc(OCc3ccccc3)c(OC)c2[N+](=O)[O-])cc1OCc1ccccc1	-2%	8.2µM*	0%	30	-3%	23µM*
COc1ccc(/C=C/C(=O)N(C(C)C)C(C)C)cc1Br	-2%	13µM*	-6%	-26	-2%	?
O=C(CSCc1ccc(Cl)cc1)N/N=C/c1ccco1	4%	?	0%	-11	1%	-12%
Cc1ccccc1OCC(=O)NCC(c1ccc(Cl)cc1)N1CCCCC1 (stereo not given)	nt	13µM*	-15%	nt	-17%	21µM*
CC1=C(c2ccc(C)cc2)S(=O)(=O)NC1=NCc1cccc(F)c1	nt	?	-19%	nt	-19%	-21%
CC(C)(C)OC(=O)N1CCCC(C(=O)Nc2cccc(C(=O)N3CCCCC3)c2)C1 (stereo not given)	8%	-24%	2%	-22	-9%	-17%
O=C(N/N=C/c1cn(-c2ccccc2)nc1-c1ccc(F)cc1)c1ccc2c(c1)OCO2	-9%	18µM*	-3%	?	3%	?
SMILES	S-ASM inh	DT40 TDP1 no CPT	HepG2 viability	IL-1B inflam inh	TGFb inhibitor	TDP1 cell CPT
NC(COCc1ccccc1)c1csc(Nc2cc(Oc3ccccc3)ncn2)n1 (stereo not given)	nt	26µM*	-101%	-79*	?	?
CCc1c(C)nc2ccc(Br)cc2c1SCCC#N	0%	?	-26%	-183*	?	?
N=C(CC(O)COc1ccccc1-c1ccccc1)N1CCCCC1 (stereo not given)	nt	3.3µM*	nt	nt	nt	5.2µM*
CCCCC[C@H](C)N1C[C@H](COCc2ccccc2)Oc2cc(N3CC[C@@H](O)C3)ccc2S1(=O)=O	nt	?	nt	-12	nt	?
CCN(CC)S(=O)(=O)c1ccc(Nc2ccc(-c3ccc4c(c3)OCCO4)nn2)cc1	-7%	?	-8%	-1	-1%	5.2µM*
O=C(N/N=C/c1cn(-c2ccccc2)nc1-c1cccnc1)c1ccccc1	-9%	23µM*	-17%	?	8%	23µM*
CC(C)C[C@H]1CN=C(Nc2ccccc2)N1CCC(C)c1ccccc1 (stereo not given in full)	4%	?	-7%	?	?	?
COc1cc(C2NC(=O)CS2)cc(OC)c1OC (stereo not given)	5%	-25%	17%	5	0%	4%
CN(C)c1cccc2c1c(NC(=O)c1ccc(F)cc1)nn2C	0%	?	-33%	26	-12%	?
COc1ccc(O)c(C(=O)c2cc(C#N)c(=O)n(Cc3ccccc3)c2)c1	21%	?	5%	-3	?	?
COc1ccc(C(CNC(=O)COc2cc(C)ccc2Cl)N2CCCCC2)cc1 (stereo not given)	4%	?	0%	41	4%	?
CCn1c(=NC(=O)C2COc3ccccc3O2)sc2c(C)ccc(OC)c21 (stereo not given)	-16%	12µM*	-77%	-25	?	21µM*
O=C(c1c(F)cccc1F)N(Cc1cccs1)C1CCCC1	-4%	9.2µM*	0%	-9	-4%	12µM*
O=C(NCCc1csc(-c2ccc(F)cc2)n1)c1ccco1	nt	-26%	-16%	nt	-20%	?
CCOc1ccc(C(=O)Nc2cc3c(cc2N2CCCC2)n(CC)c(=O)n3CC)cc1OCC	38%	?	6%	15	1%	?
CC(C)(C)OC(=O)N1Cc2ccccc2C[C@H]1C(=O)NCC(=O)NCC1CCCO1 (stereo not given in full)	8%	27%	6%	9	2%	-17%
c1ccc2c(-c3csc(-c4ccncc4)n3)c[nH]c2c1	1%	15µM*	-56%	-15	16%	18µM*
CCc1nc2c(OCc3cccc(OC)c3)cccn2c1N(C)C(=O)c1ccc(OC)cc1	nt	16µM*	-12%	-30	8%	?
COc1ccc(CNc2nc3c(c(=O)n(C)c(=O)n3C)n2Cc2ccccc2Cl)cc1	nt	?	-40%	nt	0%	?
Cc1ccc(S(=O)(=O)N(C)C)cc1NC(=S)N1CCN(Cc2ccc3c(c2)OCO3)CC1	5%	16µM*	-9%	30	-13%	15µM*
